High-throughput results from PubChem BioAssay.
S16 F2sN tox: toxic to S16 Pmp22-F2sN Schwann cells. S16 Pmp22-F2sN Schwann cells viability, CellTiter-Glo, 24 h. Potency, µM (highest dose often 57.5 µM), most hits filed as cytotoxic. hit rate 0.48% among 43,000; further: nearly all actives have a fitted effect of over 65% in size
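Rat S16 Schwann reporter line, 24 h treatment with library compounds delivered at 23 nL per well. Cell viability by CellTiter-Glo luminescence.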
PMP22 txn prim: modulates PMP22 transcription in S16 Schwann cells; S16 Pmp22-F2sN Schwann cells (luciferase reporters placed in the Pmp22 gene), FLuc/NLuc coincidence luminescence, 24 h; Potency, µM (titrated, usually from 57.5 µM), hits mostly inhibitors; hit rate 2% among 43,000; active means clear falling dose curves in both reporters; inconclusive means both reporters move, but less clearly or upward; inactive means either reporter flat; the % is the NLuc reporter signal
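S16 Schwann cells carrying FLuc/NLuc coincidence reporter in the Pmp22 3' UTR treated with compound 24 h at 37C; FLuc then NLuc luminescence read sequentially by dual-luciferase reagents.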
pS6 MEF inh: mTORC1 pathway inhibition measured by phospho-rpS6; Tsc2-/- p53-/- MEF, phospho-rpS6 immunofluorescence/PI, 24 h; Potency, µM (top dose mostly 38.3 µM), actives largely listed as inhibitors; hit rate 0.78% among 44,000; further: nearly all actives have a fitted effect of over 50% in size
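Readout is phospho-S6 Alexa 488 signal normalized to PI per well, reported as % active cells with thresholds set from rapamycin (7.5 nM) and DMSO controls. Cells: Tsc2-/-, p53-/- MEFs, 24 hrs compound at 37 C; PI cell number serves as viability.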
PTAP-TSG101 blk: blocks PTAP binding to human TSG101, validation; Potency, µM (series often up to 115 µM), actives largely listed as inhibitors; 44,000 tested, under 10 active; AID 1347069; Fluorescence polarization, FITC-PTAP peptide/Tsg101, 20 min
Target sequence (Q99816 whole entry, looked up): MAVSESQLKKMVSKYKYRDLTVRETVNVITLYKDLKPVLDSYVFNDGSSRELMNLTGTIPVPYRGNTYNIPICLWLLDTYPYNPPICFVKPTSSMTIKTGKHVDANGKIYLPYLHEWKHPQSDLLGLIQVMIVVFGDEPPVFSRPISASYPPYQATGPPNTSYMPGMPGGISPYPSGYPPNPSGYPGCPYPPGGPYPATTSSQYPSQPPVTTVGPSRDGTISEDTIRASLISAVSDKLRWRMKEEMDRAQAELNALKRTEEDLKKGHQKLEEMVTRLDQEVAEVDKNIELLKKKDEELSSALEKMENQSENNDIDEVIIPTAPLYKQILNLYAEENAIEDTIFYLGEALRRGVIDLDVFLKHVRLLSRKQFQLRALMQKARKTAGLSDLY
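Read-out is FITC fluorescence polarization. Compounds were added to Tsg101 binding domain (10 uM final), then FITC-PTAP peptide (50 nM final), 20 min at r.t. Total S+P intensity flags fluorescent compounds.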
GALK inh: inhibits human galactokinase | P51570 | recombinant GALK, Kinase-Glo ATP luminescence, 1 h | Potency, µM (series often up to 57.5 µM), hits mostly inhibitors | 44,000 tested, under 10 active | AID 1347072
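Human GALK (5 nM) was incubated with 35 uM ATP and 100 uM galactose in 20 mM HEPES pH 8.0 with MgCl2, NaCl, DTT and BSA for 1 h at room temperature. Remaining ATP was measured by Kinase-Glo Plus luminescence.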
NLuc saturating: inhibits NanoLuc at saturating substrate, PMP22 counter-screen; hit rate 4% among 690; Potency, µM (highest dose often 57.5 µM), actives largely listed as inhibitors; shares compounds with PMP22 txn prim; Secreted NLuc enzyme (filtered S16 cell medium), Nano-Glo luminescence; AID 1508638
NLuc Km ctr: counter-screen for PMP22 expression modulators: NanoLuc inhibition at Km; shares compounds with PMP22 txn prim; secreted NLuc enzyme, coelenterazine luminescence, Km conditions; Potency, µM (titrated, usually from 57.5 µM), most hits filed as inhibitors; hit rate 5% among 690; AID 1508639
FLuc ctr PMP22: inhibits firefly luciferase, PMP22 counter-screen; shares compounds with PMP22 txn prim; purified P. pyralis FLuc, luminescence, 10 min; Potency, µM (doses to about 57.5 µM), most hits filed as inhibitors; 690 tested, under 10 active; AID 1508640
S16 viab conf: S16 Schwann cell cytotoxicity, confirmatory. AID 1508641. Potency, µM (doses to about 57.5 µM), most hits filed as cytotoxic. shares compounds with PMP22 txn prim. hit rate 7% among 690. S16 Schwann cells viability, CellTiter-Glo ATP luminescence, 24 h
PMP22 txn conf: confirmation of modulators of PMP22 gene transcription in S16 cells; shares compounds with PMP22 txn prim; S16 Schwann cells Pmp22-F2sN, dual luciferase, 24 h; Potency, µM (highest dose often 57.5 µM), hits mostly inhibitors; hit rate 22% among 690; AID 1508646; active means clear falling dose curves in both reporters; inconclusive means both reporters move, but less clearly or upward; inactive means either reporter flat; the % is the FLuc reporter signal
PMP22 HiBiT cnf: confirmation of modulators of rat PMP22 protein expression | S16 Schwann cells Pmp22-HiBiT, luminescence, 48 h | shares compounds with PMP22 txn prim | Potency, µM (series often up to 27.9 µM), actives largely listed as inhibitors | 95 tested, under 10 active
Target sequence (P25094 whole entry, looked up): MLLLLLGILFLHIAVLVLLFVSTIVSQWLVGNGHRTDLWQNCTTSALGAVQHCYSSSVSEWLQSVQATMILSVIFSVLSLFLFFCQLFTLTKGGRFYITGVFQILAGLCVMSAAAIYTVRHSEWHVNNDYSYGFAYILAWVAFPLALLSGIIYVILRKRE
Each line names hits and unclear results; the compound was inactive in the other large screens (follow-up assays come after a bar, where shown). Most compounds without a hit are left out; they make up all but 2.8% or so of the library. Unless noted, the call rests on the fitted dose curve; in most records, active means well fitted curve in the direction sought with a large enough effect; inconclusive means small, poorly fitted or top-dose-only effect, or another doubt; inactive means no such curve, though single readings can be large; an effect the other way counts as inactive or inconclusive.

COC(=O)c1c(-c2ccc(Cl)cc2)noc1N1CCN(c2ccc(C)cc2C)CC1	S16 F2sN tox inconclusive, PMP22 txn prim 10µM | NLuc saturating inactive | NLuc Km ctr inactive | FLuc ctr PMP22 inactive | S16 viab conf inconclusive | PMP22 txn conf 19µM
O=C(Nc1nc2nc(-c3ccccc3)cc(=O)n2[nH]1)c1ccc(F)cc1	none
COc1cc(OC)cc(-n2c(=O)c3ccccc3n(CC(=O)NCCc3ccc(OC)c(OC)c3)c2=O)c1	none
COc1ccc(C(C(=O)NCc2ccccc2)N(C(=O)Cn2nnc3ccccc32)c2ccc(F)cc2)cc1 (configuration not stated)	PMP22 txn prim 11µM | NLuc saturating inactive | NLuc Km ctr inactive | FLuc ctr PMP22 inactive | S16 viab conf inactive | PMP22 txn conf inactive
Cc1cccc(C)c1Nc1sc(C(=O)c2ccccc2)c(N)c1S(=O)(=O)c1ccccc1	PMP22 txn prim 6.7µM | NLuc saturating inactive | NLuc Km ctr inactive | FLuc ctr PMP22 inactive | S16 viab conf inactive | PMP22 txn conf inconclusive
COC(=O)c1cc2c(cc1NC(=O)c1c(C)nn(-c3ccc(C)cc3)c1-n1cccc1)OCO2	none (no result: S16 F2sN tox, PMP22 txn prim)
CCOC(=O)c1sc2ncn(CC(=O)Nc3ccc(F)cc3F)c(=O)c2c1C	pS6 MEF inh inconclusive
COc1ccc(OC)c(NC(=O)Cn2cnc3onc(-c4ccc(Cl)cc4)c3c2=O)c1	PMP22 txn prim 5.1µM | NLuc saturating inactive | NLuc Km ctr inactive | FLuc ctr PMP22 inactive | S16 viab conf inactive | PMP22 txn conf inconclusive
CCCCc1nn2c(=O)cc(COC(=O)c3cccc(NC(=O)c4cccc(Cl)c4)c3)nc2s1	none
CCOc1ccccc1Nc1sc(C(=O)c2ccccc2)c(N)c1S(=O)(=O)c1ccc(C)cc1	S16 F2sN tox inconclusive, PMP22 txn prim 2.8µM | NLuc saturating inactive | NLuc Km ctr inactive | FLuc ctr PMP22 inactive | S16 viab conf inactive | PMP22 txn conf inconclusive
Cc1c(Cl)cccc1NC(=O)CSc1ncc2c(n1)-c1ccccc1N(C)S2(=O)=O	PMP22 txn prim 17µM | NLuc saturating inconclusive | NLuc Km ctr inconclusive | FLuc ctr PMP22 inactive | S16 viab conf inactive | PMP22 txn conf inactive
Cc1cccc(OCc2nc(CC(=O)Nc3ccc(C)cc3C)cs2)c1	none
COc1cccc(CNC(=O)N2CCc3c(sc4c3CCCC4)C2c2ccc(F)cc2)c1 (configuration not stated)	S16 F2sN tox inconclusive, PMP22 txn prim inconclusive
COc1ccc(Br)cc1CC1C(=O)Nc2ccccc21 (configuration not stated)	PMP22 txn prim 14µM | NLuc saturating inconclusive | NLuc Km ctr inconclusive | FLuc ctr PMP22 inactive | S16 viab conf inactive | PMP22 txn conf inconclusive | PMP22 HiBiT cnf inactive
Cc1cc(Nc2ccc(F)cc2)nc(-n2nc(C)cc2C)n1	S16 F2sN tox inconclusive, PMP22 txn prim inconclusive | NLuc saturating inconclusive | NLuc Km ctr inactive | FLuc ctr PMP22 inactive | S16 viab conf inconclusive | PMP22 txn conf 16µM
COc1ccc(OC)c(Nc2c3c(nc4ccccc24)CCC3)c1	S16 F2sN tox inconclusive, PMP22 txn prim 8.4µM, pS6 MEF inh 5.2µM | NLuc saturating inactive | NLuc Km ctr inactive | FLuc ctr PMP22 inactive | S16 viab conf inactive | PMP22 txn conf 1.5µM
Cc1ccc(Cl)cc1N1CCN(CCCNc2ncnc3onc(-c4ccc(Cl)cc4)c23)CC1	PMP22 txn prim 14µM | NLuc saturating inactive | NLuc Km ctr inactive | FLuc ctr PMP22 inactive | S16 viab conf inactive | PMP22 txn conf inconclusive
COc1ccc(CNC(=O)c2nc(SC(C)C)ncc2Cl)cc1	none
Cc1ccc(-n2nc(CO)c(C(=O)NCCCc3ccccc3)n2)cc1C	none
CC(Oc1ccccc1)C(=O)Nc1ccccc1C(=O)OCc1cc(=O)n2nc(C3CC3)sc2n1 (configuration not stated)	PMP22 txn prim 6.5µM | NLuc saturating inactive | NLuc Km ctr inactive | FLuc ctr PMP22 inactive | S16 viab conf inactive | PMP22 txn conf inactive
C=Cc1ccc(Cn2c(C(=O)O)c(CNCc3cccs3)c3ccc(C)cc32)cc1	S16 F2sN tox inconclusive
CCC1=Nc2cc(C(=O)NCCN(CC)CC)ccc2Sc2ccccc21	PMP22 txn prim 17µM, pS6 MEF inh inconclusive | NLuc saturating inactive | NLuc Km ctr inactive | FLuc ctr PMP22 inactive | S16 viab conf inactive | PMP22 txn conf inconclusive
CCOC(=O)N1CCN(Cc2nc3cc(NC(=O)CC)ccc3n2C(C)C)CC1	PMP22 txn prim 5.3µM, pS6 MEF inh inconclusive | NLuc saturating inactive | NLuc Km ctr inactive | FLuc ctr PMP22 inactive | S16 viab conf inactive | PMP22 txn conf inconclusive
COc1cccc(NC(=O)c2sc3nc(C)c(C(=O)Nc4ccc(Cl)cc4)c(-c4ccc(Br)cc4)c3c2N)c1	none
Cc1ccc(-n2c(=O)c3ccc(C(=O)NCc4ccccc4Cl)cc3n(CC(=O)Nc3cccc(Cl)c3)c2=O)cc1	S16 F2sN tox inconclusive, PMP22 txn prim inconclusive
O=C(CSCc1ccccc1Cl)N1CCN(c2ccc(F)cc2)CC1	none
